IL-1B inflam inh: inhibitors of inflammasome signaling (IL-1 beta secretion) | THP-1 LPS/ATP IL-1B secretion, AlphaLISA, 16 h; stronger effect = lower value | activity change, % at 57.5 µM | actives 4.7% (n = 360,000) | AID 743279; in the data active means activity change below about -50%; inconclusive means mostly about -30% to -49%; further: on the % scale 0 is the no-effect control and ±100 the full control effect
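THP-1 cells pretreated 1 hr with compounds (up to 57.5 uM final), then stimulated with LPS (250 ng/mL final) plus ATP (1.25 mM final); secreted IL-1B measured by AlphaLISA after 16 hr, decreased signal indicating inhibition.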
MCF10A rereplic: DNA re-replication induction in MCF 10a cells; AID 624296; actives 2.9% (n = 350,000); Potency, µM (doses to about 46.1 µM), without a hit: at the highest dose activity, positive = re-replication, actives largely listed as activators; MCF 10A DNA re-replication, Hoechst nuclear intensity, 48 h; further: potency means the concentration at half of the fitted maximal effect; % of control where 0% means no effect; nearly all actives have a fitted effect of over 50% in size
Gal4-VP16 FLuc: inhibits Gal4-VP16 luciferase reporter, ROR gamma counter-screen. Drosophila S2 Gal4-VP16 UAS-luciferase, luminescence, 20 h. Potency, µM (doses to about 53.6 µM), for inactives: top-dose activity, negative = inhibition, hits mostly inhibitors. actives 3.5% (n = 310,000);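 further: Gal4-VP16 expression switched on by copper sulfate through the metallothionein promoter; potency means the concentration at half of the fitted maximal effect; on the % scale 0 is the no-effect control and ±100 the full control effect; nearly all actives have a fitted effect of over 50% in size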
SW480 rerep: inducers of DNA re-replication in SW480 colon cancer cells; SW480 DNA re-replication, Hoechst DNA content imaging, 48 h; Potency, µM (series often up to 46.1 µM), inactives show at the top dose re-replication activation, usual class: activators; actives 1.8% (n = 340,000); AID 624297; further: potency means the concentration at half of the fitted maximal effect; % of control where 0% means no effect; nearly all actives have a fitted effect of over 55% in size
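SW480 cells exposed to compounds for 48 hr at 37 C, 5% CO2, then Hoechst-stained 40 min. Nuclear DNA content imaged by fluorescence scanning (405 nm excitation, 500-530 nm emission); re-replication scored as increased high-intensity nuclei.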
RORgamma inh: inhibitors of mouse ROR gamma transcriptional activity | Potency, µM (doses to about 53.6 µM), for the others: at the top dose activity change, negative = inhibition, actives largely listed as inhibitors | actives 5.4% (n = 310,000) | Drosophila S2 Gal4-RORgamma UAS-luciferase reporter, 20 h; further: potency means the concentration at half of the fitted maximal effect; on the % scale 0 is the no-effect control and ±100 the full control effect; nearly all actives have a fitted effect of over 60% in size
Target sequence (P51450 whole entry, looked up, the tested form may be a part): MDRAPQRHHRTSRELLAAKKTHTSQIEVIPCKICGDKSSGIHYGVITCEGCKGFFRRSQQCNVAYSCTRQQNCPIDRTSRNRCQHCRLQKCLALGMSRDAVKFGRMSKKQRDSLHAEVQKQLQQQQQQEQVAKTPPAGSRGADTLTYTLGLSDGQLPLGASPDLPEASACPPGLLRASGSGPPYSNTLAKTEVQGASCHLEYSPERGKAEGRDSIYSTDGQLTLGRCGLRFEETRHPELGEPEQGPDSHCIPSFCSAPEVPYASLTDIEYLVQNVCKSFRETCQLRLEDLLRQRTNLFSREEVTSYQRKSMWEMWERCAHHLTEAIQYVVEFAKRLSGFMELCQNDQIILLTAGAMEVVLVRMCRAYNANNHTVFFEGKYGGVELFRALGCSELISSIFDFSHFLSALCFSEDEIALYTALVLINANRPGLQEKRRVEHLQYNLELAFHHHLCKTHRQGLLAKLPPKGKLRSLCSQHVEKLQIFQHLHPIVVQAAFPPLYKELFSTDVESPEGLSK
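Schneider cells (Drosophila), stable Gal4 DBD–ROR gamma + UAS-luc; 1 hr cmpd preincubation; Cu2+ induction 700 uM final; 20 hr ambient; luminescence.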
* = called active by the depositor; ? = inconclusive; · = no result shown; [ ] = another dose, or the depositor's remark. This is a sample that favours compounds with a hit; in the whole collection about 11% have one here. Unless noted, the call rests on the fitted dose curve; in most records, active means well fitted curve in the direction sought with a large enough effect; inconclusive means small, poorly fitted or top-dose-only effect, or another doubt; inactive means no such curve, though single readings can be large; an effect the other way counts as inactive or inconclusive.

SMILES | IL-1B inflam inh | MCF10A rereplic | Gal4-VP16 FLuc | SW480 rerep | RORgamma inh
CC(C)[C@H](NC(=O)OC(C)(C)C)c1nnc(SCC(=O)Nc2ccc(Br)cc2)o1 | 4 | 9% | 32µM* | -5% | 2.5µM*
Cc1cc(C)c(OCCCCN(C)Cc2ccccc2)c(C)c1 | -2 | 29% | -5% | 0% | 19%[1.91 µM]
CN(Cc1ccccc1)c1nc(N)nc(Cl)c1C=O | -106* | 28% | 20% | 4.6µM* | 4%
CCNC(=O)/C(C#N)=C/c1c(N2CC(C)OC(C)C2)nc2ccccn2c1=O (configuration not stated) | -3 | 13% | -2% | 12% | -8%
Cc1ccc(NC(=O)c2ccc(NCCc3ccccc3)c([N+](=O)[O-])c2)cc1F | 3 | 18µM* | -25% | 4% | -34%
CCn1nc(C(=O)Nc2nc(-c3ccccn3)cs2)c2ccccc2c1=O | 1 | 10% | · | -1% | ·
COC(=O)[C@@H]1C[C@H]1[C@@H](NC(=O)c1cnccn1)c1ccccc1 | · | · | 1% | · | -2%
COc1cc(C=CC(=O)c2cc(OC)c(OC)c(OC)c2)cc(OC)c1OC | 0 | 13µM* | · | ? | ·
CC(=O)Nc1ccc(NC(=O)c2oc3cc(C)c(C)cc3c2C)cc1 | -50* | ? | -23% | 2% | ?
CCN1C(=O)[C@@H]2[C@H]3C(=CC[C@H]2C1=O)C(=O)[C@H]1OC1[C@H]3O (some centres not stated) | · | · | ? | · | 2µM*
CCOc1ccc(NC(=S)Nc2ccc(C)c([N+](=O)[O-])c2)cc1 | -18 | 1% | ? | -2% | 14µM*
CCN(CC)c1ccc(/C=C2/SC(=O)N(C(C)C)C2=O)o1 | -94* | ? | 2.8µM* | 5.2µM* | 5µM*
CC1(C2CCC3(C)OC3C2)CO1 (configuration not stated) | 0 | -53% | · | -14% | ·
COC(=O)NC(/C(C(=O)OC)=C(\C)NCc1ccccc1)c1cccs1 (configuration not stated) | · | · | -12%[10 µM] | · | -7%[10 µM]
COc1cc(OC)c(CN2CCC(CO)(CCOc3ccccc3)CC2)c(OC)c1 | -70* | 22% | -9% | ? | ?
O=c1cc(-c2ccc(O)cc2)oc2ccccc12 | 5 | 11% | 0% | 0% | 10%
FC(F)(F)c1cccc(Sc2nc(-c3ccccc3)nnc2C(F)(F)F)c1 | -118* | 7.3µM* | ? | ? | 3.5µM*
CCN(CC)S(=O)(=O)c1cccc(NC(=O)CC2CCCC2)c1 | -13 | 2% | -9% | -2% | 8%
S=C(NCCCN1CCOCC1)N1CCN(c2ccccc2)CC1 | 3 | 2% | -16% | -1% | 11%
O=C(NCC1CC1)c1ccccc1Cl | -24 | 1% | 11% | -12% | 0%
CC(C)(C)C(=O)Cn1ncc(N2CCOCC2)c(Br)c1=O | -3 | -18% | 4% | 1% | 2%
C=CC1=C(C)/C(=C/c2[nH]c(Cc3[nH]c(/C=C4\NC(=O)C(C)=C4C=C)c(C)c3CCC(=O)O)c(CCC(=O)O)c2C)NC1=O | · | · | -2% | · | -7%
O=C(Nc1ccccn1)c1ccc2c(c1)OCO2 | -17 | -12% | ? | 17%[1.84 µM] | -40%
CC(=NNC(=O)c1ccncc1)c1ccc(O)cc1O | 109 | ? | · | ? | ·
Cc1cc(C(=O)N/N=C/c2ccc[nH]2)n[nH]1 | -3 | -2% | 13% | -2% | 2.8µM*
SMILES | IL-1B inflam inh | MCF10A rereplic | Gal4-VP16 FLuc | SW480 rerep | RORgamma inh
CN1CCN(CCOC2Cc3ccccc3Sc3ccc(Cl)cc32)CC1 (configuration not stated) | -71* | 23µM* | -17% | -7% | 19%
Cc1cccc(C)c1NC(=S)N/N=C/c1ccc(C(=O)O)cc1 | 14 | 10% | -1% | ? | -29%
COc1ccc(-c2cc(=O)[nH]c3ccccc23)cc1 | -52* | 0% | · | -27% | ·
Cc1noc(C)c1CSCC(=O)Nc1ccc(S(=O)(=O)C(F)F)cc1 | -3 | -14% | · | -81% | ·
CCc1n[nH]c(=S)n1/N=C/c1ccccc1OCc1ccc(Cl)cc1 | 42 | 18% | -18% | 4% | -9%
CCOC(=O)C1CCN(S(=O)(=O)c2ccc3c(c2)CC(C)N3C(=O)C2CCC2)CC1 (configuration not stated) | 21 | 3% | -5% | 9% | 32%
O=C(C=Cc1ccccc1)NCCNC(=O)C=Cc1ccccc1 | 38 | -1% | · | -1% | ·
COc1ccccc1-c1cc(C(=O)N/N=C/C=C/c2ccccc2[N+](=O)[O-])c2ccccc2n1 | -51* | 14% | 11µM* | 1% | 8.9µM*
COc1ccc(C2CC(c3ccccc3)=NN2c2ccccc2)c(C(=O)O)c1OC (configuration not stated) | -2 | 18µM* | -10% | ? | 29%
Cc1ccccc1OC(C)C(=O)N1CCC(Cc2ccccc2)CC1 (configuration not stated) | -55* | ? | -26% | -2% | 19%
CCCn1c(NC(=O)C2CCN(S(=O)(=O)c3cccs3)CC2)nc2ccccc21 | ? | ? | 4.5µM* | 13% | 1.4µM*
Cc1cccc(N2CCN(C(=O)CSc3ccsc3[N+](=O)[O-])CC2C)c1 (configuration not stated) | -73* | 0% | -6% | 8% | 3%[10 µM]
O=C(COc1ccc(S(=O)(=O)N2CCOCC2)cc1Cl)N1CCCC1 | 37 | 21% | 6% | -9% | -2%
N#CCSc1nc2cc(C(=O)N3CCCC3)ccc2c(=O)n1Cc1ccccc1 | -53* | 4% | 5% | -7% | ?
Oc1ccc(N=Nc2ccc3c(c2)OCCO3)c2cccnc12 | 44 | 26% | -22% | 0% | 0%
NC(=O)c1ccsc1NC(=O)COC(=O)Cc1cccc2ccccc12 | 3 | 4% | 4.5µM* | -4%[9.22 µM] | -28%
O=C(c1ccc(CSc2nc3ccncc3[nH]2)cc1)N1CCN(c2cccc(Cl)c2)CC1 | ? | ? | 11µM* | 21% | ?
CCCCNc1c(CC(C)C)nc2nc(C)cc(C)n12 | 14 | · | · | · | ·
COCCn1c(=O)c(-c2ccccc2)nc2cnc(Nc3ccccc3)nc21 | · | · | 2% | · | -2%
CCN(Cc1ccccc1)C(=O)c1cc(COc2c(F)cccc2F)on1 | ? | 2% | -4% | -1% | 44%
COC(=O)c1cc(C(=O)OCC(=O)NNC(=O)c2cccs2)cc([N+](=O)[O-])c1 | -7 | -10% | · | 2.9µM* | ·
